Compound activity as filed in PubChem BioAssay.
This is a sample that favours compounds with a hit; in the whole collection about 9.3% have one here.
SMN2 splice enh: enhancers of SMN2 splice variant expression; HEK293 SMN2-luciferase splicing reporter, luminescence, 30-36 h; 210,000 tested, 2.8% active; Potency, µM (highest dose often 46.1 µM), for the others: at the top dose activity change, positive = activation, actives largely listed as activators; also: % of control where 0% means no effect; nearly all actives have a fitted effect of over 55% in size
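HEK293 cells carry an SMN2 […]–luciferase reporter in which exon 7 inclusion puts luciferase in frame. Cells were plated 10-12 h before compound addition, then incubated 30-36 h at 37C. ONE-Glo luminescence was read; sodium butyrate at 4.5 mM final served as control.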
ELG1 repair inh: ELG1-dependent DNA repair inhibition | HEK293T ELG1-luciferase reporter, luminescence, 16 h; DNA damage induced by 5-fluorouridine | Potency, µM (doses to about 46.1 µM), without a hit: top-dose activity change, negative = inhibition, usual class: inhibitors | 330,000 tested, 2.3% active | AID 504467; also: % is scaled to controls: 0 for no effect and ±100 for the full control effect; nearly all actives have a fitted effect of over 55% in size
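5-Fluorouridine DNA damage + compound/DMSO, 2,000 cells/well, 16 h, 37 °C/5% CO2. ONE-Glo, 30 min RT, luminescence. Readout = decrease in reporter signal.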
FLuc modulator: firefly luciferase modulation, counter-screen for miR-21 project; 360,000 tested, 6.9% active; Potency, µM (titrated, usually from 57.5 µM), for the others: at the highest dose activity change, negative = inhibition, most hits filed as inhibitors; AID 588342; P08659; purified FLuc, Km substrates, luminescence inhibition;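 also: plate controls were vehicle for no effect and reference inhibitor for full effect; nearly all actives have a fitted effect of over 55% in size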
Target sequence (P08659 whole entry, looked up): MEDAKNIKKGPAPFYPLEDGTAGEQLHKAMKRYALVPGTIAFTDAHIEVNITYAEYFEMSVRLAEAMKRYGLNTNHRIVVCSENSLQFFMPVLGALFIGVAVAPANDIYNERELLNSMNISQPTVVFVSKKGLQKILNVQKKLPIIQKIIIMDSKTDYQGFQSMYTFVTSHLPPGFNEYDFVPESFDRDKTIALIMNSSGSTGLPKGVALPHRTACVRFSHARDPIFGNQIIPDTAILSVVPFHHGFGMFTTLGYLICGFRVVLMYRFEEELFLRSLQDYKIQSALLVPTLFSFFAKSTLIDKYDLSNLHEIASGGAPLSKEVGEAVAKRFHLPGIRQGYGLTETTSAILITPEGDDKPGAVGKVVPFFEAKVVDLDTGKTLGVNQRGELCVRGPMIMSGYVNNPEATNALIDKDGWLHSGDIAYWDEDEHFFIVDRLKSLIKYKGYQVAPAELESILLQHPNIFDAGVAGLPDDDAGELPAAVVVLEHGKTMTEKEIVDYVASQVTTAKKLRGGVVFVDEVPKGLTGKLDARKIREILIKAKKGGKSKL
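Purified P. pyralis luciferase (10nM final) with 10uM D-luciferin and 10uM ATP (Km levels) in 50mM Tris acetate pH 7.5, 10mM Mg acetate, 0.01% Tween-20, 0.05% BSA; qHTS 6-point titration, ~60 µM downward; luminescence read.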
Rab9 prom act: Rab9 promoter activation | Huh7 Rab9 promoter-luciferase reporter, luminescence, 24 h | Potency, µM (titrated, usually from 9.22 µM), inactives show top-dose activation, negative = inhibition, usual class: activators | 320,000 tested, 2.8% active; also: % of control where 0% means no effect; nearly all actives have a fitted effect of over 60% in size
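Huh7 cells stably carrying Rab9 promoter–luciferase reporter, plated 1500 cells/well, compound added after 2 h and incubated 24 h at 37 °C; luciferase luminescence then read after 10 min with detection reagent.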
ELG1 genotoxic: inducers of genotoxicity in HEK293T ELG1-luciferase cells; 330,000 tested, 1.3% active; AID 504466; HEK293T ELG1-luciferase reporter, luminescence, 16 h; Potency, µM (highest dose often 46 µM), inactives show at the highest dose activity change, positive = activation, most hits filed as activators; also: % of control where 0% means no effect; nearly all actives have a fitted effect of over 60% in size
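Reporter readout depends on ELG1 protein level, which increases with genetic stress. After 16 hr compound exposure at 37 °C, luciferase activity was quantified using ONE-Glo.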
NPC1 promoter act: NPC1 promoter activation; Potency, µM (highest dose often 9.22 µM), without a hit: top-dose activation, actives largely listed as activators; Huh7 NPC1 promoter luciferase reporter, 24 h; 320,000 tested, 2.4% active; also: % of control where 0% means no effect; nearly all actives have a fitted effect of over 60% in size
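Luminescence from an NPC1 promoter-driven luciferase reporter in stably transfected Huh7 cells was measured after 24 h compound treatment at 37 °C, followed by 10 min ambient incubation with luciferase detection reagent.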
* marks the source's active call; other numbers are inactive results; ? = inconclusive; . = no result given. Calls follow the shape of the dose curve; as a rule, active = well fitted curve in the direction sought with a large enough effect; inconclusive = small, poorly fitted or top-dose-only effect, or another doubt; inactive = no such curve, though single readings can be large; an effect the other way counts as inactive or inconclusive. Potency is read from the fitted curve at half-maximal effect.

SMILES | SMN2 splice enh | ELG1 repair inh | FLuc modulator | Rab9 prom act | ELG1 genotoxic | NPC1 promoter act
CCCc1nc2sc3c(=O)n(N)cnc3c2c2c1COC(C)(C)C2 | -18% | 1% | 2% | -2% | 3% | 7%
O=C(COc1ccc(F)cc1)N1CCC(c2ccccc2)C1 (stereo unspecified) | 13µM* | ? | 19µM* | ? | ? | 29%
COc1ccc(CCNC(=O)CCCn2c(=O)c3cccn3c3cccnc32)c(OC)c1OC | . | 13µM* | -7% | 0% | -4% | -6%
Cc1csc(=Nc2ccc(S(=O)(=O)N3CCOCC3)cc2)n1Cc1ccco1 | -40% | 15µM* | 4% | 3% | -19% | -2%
COc1ccc(-c2nc(Cn3c(SCc4ccc(F)cc4)nc4cccnc43)c(C)o2)cc1 | . | . | 11µM* | . | . | .
O=C(N/N=C/c1ccc[nH]1)c1ccc(Cl)cc1 | 8% | ? | 11µM* | -3% | 19% | -24%
CCOC(=O)c1[nH]cnc1C(=O)NCc1ccccc1 | . | -1% | 2% | -2% | 5% | -2%
CCOC(=O)c1ccc(CSc2nnc(N)s2)cc1 | ? | ? | 17µM* | ? | 23µM* | ?
COc1ccc(CNC(=O)c2ccc3c(=O)n(-c4ccccc4)c(=O)[nH]c3c2)cc1 | . | 1% | 1% | 2% | 6% | 0%
O=C(CSc1nnc2ccccn12)N1CCc2ccccc2C1 | 26% | ? | ? | 27% | ? | ?
Cc1cc(-c2ccc(C(=O)O)s2)cnc1N | 13µM* | ? | 12µM* | ? | ? | ?
C(/CCc1ccccc1)=N\Nc1nc2ccccc2[nH]1 | 9% | 1% | 2.1µM* | 22% | ? | 14%
Cc1ccc(C(=O)Nc2ccc(OCc3ccccc3)cc2)s1 | . | ? | ? | 29% | ? | ?
Clc1ccc(/C=N/N2CCCCC2)cc1 | . | -9% | 11µM* | 22% | 12% | 12%
O=C1CC(=C2c3ccccc3-c3ccccc32)C(=O)N1CCCCN1CCN(c2ccccc2)CC1 | -24% | -11% | 3% | 3% | -9% | -4%
CC(CCc1ccco1)NC(=O)CCc1nnc2ccc(NCc3ccccc3)nn12 (stereo unspecified) | . | -5% | 0% | -6% | 7% | -4%
C=CCN1C(=NC(=O)CCCC(=O)O)SC2CS(=O)(=O)CC21 (stereo unspecified) | 4% | -17% | 2% | -4% | 1% | 7%
COc1ccc(N2C(=O)c3ccccc3NC23CCC(C)CC3)cc1 (stereo unspecified) | 10µM* | ? | ? | 2.2µM* | ? | 2.5µM*
CN(C)c1ccc(N=Nc2nc3ccccc3n2C)cc1 | . | ? | 0.019µM* | ? | -14% | 28%
CC(C)(C)CC(=O)NCCCN1CCOCC1 | 14% | 7% | 0% | -10% | -1% | -1%
CCc1nnc(NC(=O)CSc2ccc(-c3ccc(-n4cccn4)cc3)nn2)s1 | . | ? | 1.2µM* | 2.5µM* | 5.8µM* | ?
COc1nc(Cl)cn(-c2ccc(C)cc2)c1=O | -30% | 8% | -3% | -4% | 3% | -4%
Cc1ccc2c(c1)-n1c(nc3cc(C)ccc3c1=O)C(Cc1ccccc1)NC2=O (stereo unspecified) | . | 13% | . | . | -5% | .
O=C(COc1ccc(C(=O)O)cc1)Nc1cccc(C(F)(F)F)c1 | -2% | -2% | -14% | -1% | 3% | 3%
COc1ccc(OC)c(/C=C/C(=O)c2ccc3c(c2)OCCO3)c1 | . | -15% | 2.4µM* | 23% | 7% | 20%
Cc1sc(NC(=O)c2ccc(Br)s2)c(C(N)=O)c1C | 10µM* | ? | 1.7µM* | ? | ? | ?
Nc1c(N=Nc2cccc(Cl)c2)c(=O)[nH]n1-c1ccccc1 | 21% | ? | -3% | 25% | 5% | 14%
COc1ccc2nc(/C(C#N)=C\c3ccc(C(=O)O)cc3)[nH]c2c1 | . | 22% | 24µM* | 1% | 2% | -2%
CN(C)c1ccc(C(=O)OCC(=O)c2cccs2)cc1 | 6.3µM* | ? | 3.4µM* | 1.8µM* | 8.2µM* | 3.5µM*
